Assay outcomes deposited in PubChem BioAssay by National Center for Advancing Translational Sciences (NCATS).
L3MBTL1 block – inhibitors of human L3MBTL1. Q9Y468. AlphaScreen L3MBTL1–H3K9me1 peptide binding. Potency, µM (doses to about 57.1 µM), usual class: inhibitors. 230,000 compounds, 0.66% hits. AID 485360; also: nearly all actives have a fitted effect of over 60% in size
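AlphaScreen proximity signal between nickel-chelate acceptor and streptavidin donor beads (final 10 ug/mL) reports binding of 50 nM L3MBTL1 to 75 nM biotin-H3 K9me1 peptide; complex incubated with compounds 30 min at room temperature; cefsulodin titration as control.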
Sfp PPTase inh – blocks B. subtilis Sfp PPTase activity. Potency, µM, usual class: inhibitors. Biochemical Sfp PPTase activity, qHTS. 310,000 compounds, 3.5% hits. AID 1490. Q9F4F7;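 also: the enzyme is Sfp with the accession as filed and its product quenches rhodamine fluorescence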
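Compounds were incubated with enzyme (final 15 nM) for 15 min at room temperature before substrate addition started the reaction. Fluorescence at 525 nm excitation, 598 nm emission was recorded immediately and after 30 minutes.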
HP1b chromo inh – HP1-beta chromodomain-methylated histone interaction inhibition. AlphaScreen HP1-beta / biotin-H3K9me3 peptide binding. AID 540317. Potency, µM (doses to about 114 µM), usual class: inhibitors. P83916. 390,000 compounds, 0.56% hits; also: nearly all actives have a fitted effect of over 70% in size
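Compound inhibition of the preformed complex between 50 nM HP1-beta and 50 nM biotinylated H3K9me3 peptide was read by AlphaScreen. Buffer was PBS pH 7.4 with 0.01% Tween-20. Incubations ran 30 min at room temperature, with 10 ug/mL donor/acceptor beads.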
JMJD2A Tudor inh – blocks the human JMJD2A Tudor domain | O75164 | AlphaScreen JMJD2A-Tudor / H3K4me3 peptide binding | Potency, µM (highest dose often 114 µM), usual class: inhibitors | 390,000 compounds, 4.4% hits | AID 504339; also: nearly all actives have a fitted effect of over 50% in size
Target sequence (O75164 whole entry, looked up, the tested form may be a part): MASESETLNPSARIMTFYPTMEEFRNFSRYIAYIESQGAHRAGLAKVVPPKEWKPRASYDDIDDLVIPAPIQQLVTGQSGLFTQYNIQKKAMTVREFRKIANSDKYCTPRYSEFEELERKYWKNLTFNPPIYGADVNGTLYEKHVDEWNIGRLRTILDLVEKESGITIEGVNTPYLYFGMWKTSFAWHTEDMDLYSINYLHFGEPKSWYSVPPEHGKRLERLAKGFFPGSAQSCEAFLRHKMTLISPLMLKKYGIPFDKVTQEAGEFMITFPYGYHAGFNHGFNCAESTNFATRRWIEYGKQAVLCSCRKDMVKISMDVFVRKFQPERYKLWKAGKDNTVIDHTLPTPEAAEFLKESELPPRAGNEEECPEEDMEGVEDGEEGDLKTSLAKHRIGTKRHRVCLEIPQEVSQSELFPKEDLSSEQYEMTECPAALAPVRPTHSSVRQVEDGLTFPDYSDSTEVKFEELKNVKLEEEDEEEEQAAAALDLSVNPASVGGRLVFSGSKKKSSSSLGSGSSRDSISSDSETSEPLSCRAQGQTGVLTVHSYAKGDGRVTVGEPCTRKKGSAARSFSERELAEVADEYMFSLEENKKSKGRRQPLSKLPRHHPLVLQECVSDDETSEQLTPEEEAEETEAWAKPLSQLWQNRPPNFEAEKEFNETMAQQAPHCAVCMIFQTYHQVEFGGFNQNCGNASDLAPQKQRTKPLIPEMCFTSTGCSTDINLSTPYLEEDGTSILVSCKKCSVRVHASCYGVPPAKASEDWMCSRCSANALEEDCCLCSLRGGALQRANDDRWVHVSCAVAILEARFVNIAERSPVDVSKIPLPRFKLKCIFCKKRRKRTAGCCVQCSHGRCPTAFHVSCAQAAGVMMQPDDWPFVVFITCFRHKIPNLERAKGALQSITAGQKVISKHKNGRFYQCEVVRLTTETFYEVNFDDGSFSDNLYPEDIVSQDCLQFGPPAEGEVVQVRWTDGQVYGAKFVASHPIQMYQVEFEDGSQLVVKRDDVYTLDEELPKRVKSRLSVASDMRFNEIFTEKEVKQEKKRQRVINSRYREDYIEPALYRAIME
G9a block – blocks human histone lysine methyltransferase G9a; Q96KQ7; G9a H3K9 monomethylation, AlphaScreen, 2 h; Potency, µM (series often up to 102 µM), actives largely listed as inhibitors; 350,000 compounds, 8.8% hits; also: nearly all actives have a fitted effect of over 75% in size
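AlphaScreen detection with an anti-monomethyl H3K9 antibody quantified product after a 2 h room-temperature reaction containing 500 nM biotinylated H3K9 peptide, 20 µM SAM and 20 nM enzyme, which had been preincubated 15 min with compound.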
BAZ2B block – inhibitors of human BAZ2B bromodomain. Q9UIF8. AlphaScreen BAZ2B-H3K14Ac peptide displacement. Potency, µM (titrated, usually from 114 µM), hits mostly inhibitors. 360,000 compounds, 4.4% hits; also: nearly all actives have a fitted effect of over 60% in size
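Multi-concentration screen (max 110 uM) measuring displacement of acetylated histone H3 peptide from BAZ2B by AlphaScreen, using 50 nM protein, 50 nM peptide and 10 ug/mL streptavidin donor plus Ni-chelate acceptor beads.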
Each line names hits and unclear results; the compound was inactive in the other large screens. An excerpt weighted towards active compounds, which were near 12% of everything screened. Calls follow the shape of the dose curve; as a rule, active = well fitted curve in the direction sought with a large enough effect; inconclusive = small, poorly fitted or top-dose-only effect, or another doubt; inactive = no such curve, though single readings can be large; an effect the other way counts as inactive or inconclusive.

NS(=O)(=O)c1ccc(NC(=O)COC(=O)CCc2nc3ccccc3c(=O)[nH]2)cc1	G9a block inconclusive (no result: Sfp PPTase inh)
Cn1c(=O)c(C(=O)CN2CCCc3ccccc32)c(N)n(Cc2ccccc2)c1=O	L3MBTL1 block inconclusive, JMJD2A Tudor inh inconclusive, G9a block inconclusive
CCCCNC(=O)C1CCC(Cn2c(=O)c3sccc3n(Cc3ccccc3)c2=O)CC1 (stereo not given)	none (no result: L3MBTL1 block, Sfp PPTase inh)
Cn1cnc2c(=O)oc3ccc(S(=O)(=O)N4CCN(c5cccc(Cl)c5)CC4)cc3c21	none (no result: L3MBTL1 block, Sfp PPTase inh)
C/C(Cl)=C/Cn1c(SCC(C)C)nc2c1c(=O)[nH]c(=O)n2C	G9a block 50µM
Cc1ccc(S(=O)(=O)c2nc(-c3ccccc3)oc2NCc2cccnc2)cc1	JMJD2A Tudor inh inconclusive, G9a block 50µM, BAZ2B block inconclusive
CCn1c(C)nc2cc(C(=O)NNC(=S)Nc3ccccc3)ccc21	G9a block 44.7µM
CN1/C(=C/c2cc[n+](C)c3ccccc23)C=Cc2ccccc21	HP1b chromo inh inconclusive, JMJD2A Tudor inh 28µM, G9a block 35µM, BAZ2B block 28µM (no result: L3MBTL1 block)
CC(=O)CSc1ncnc2nc[nH]c12	none
O=C(CCN1C(=O)c2ccccc2C1=O)Nc1ccccc1C(F)(F)F	G9a block 45µM (no result: L3MBTL1 block)
CCOc1ccc2[nH]c(=O)c(C(c3nnnn3C3CCCCC3)N3CCN(C)CC3)cc2c1 (stereo not given)	G9a block inconclusive (no result: L3MBTL1 block)
OC[C@H]1O[C@@H](OC[C@H]2O[C@@H](O)[C@H](O)[C@@H](O)[C@@H]2O)[C@H](O)[C@@H](O)[C@@H]1O	none (no result: L3MBTL1 block, HP1b chromo inh, JMJD2A Tudor inh, G9a block, BAZ2B block)
Cc1nc(CN2CCN(C(=O)NC3(c4ccccc4)CC3)CC2)cs1	none (no result: L3MBTL1 block)
COc1ccc(NC(=O)C(CCCCNC(=O)OC(C)(C)C)NC(=O)OCc2ccccc2)cc1 (stereo not given)	JMJD2A Tudor inh inconclusive, G9a block 3.5µM, BAZ2B block inconclusive
Cc1ccc2cc(CN(Cc3ccc4c(c3)OCO4)Cc3nnnn3Cc3ccco3)c(=O)[nH]c2c1	Sfp PPTase inh 25µM, G9a block inconclusive, BAZ2B block inconclusive (no result: L3MBTL1 block)
CCn1c(SCc2nc3ccccc3c(=O)[nH]2)nc2ccccc2c1=O	none
COc1ccc(-n2nc3cc(N)c(Br)cc3n2)cc1	none
CCOP(=O)(OCC)C(Nc1cccc([N+](=O)[O-])c1)c1ccc(N(C)C)cc1 (stereo not given)	L3MBTL1 block inconclusive, HP1b chromo inh inconclusive, JMJD2A Tudor inh 50µM, G9a block inconclusive, BAZ2B block 40µM
COc1ccc(C(=O)Nc2ccc(N3CCOCC3)cc2)cc1S(=O)(=O)N1CCOCC1	G9a block 56µM (no result: Sfp PPTase inh)
CN1CCN(C(c2ccc(C(F)(F)F)cc2)c2cc(Cl)c3cccnc3c2O)CC1 (stereo not given)	Sfp PPTase inh 45µM, G9a block 11µM, BAZ2B block 40µM (no result: L3MBTL1 block, HP1b chromo inh, JMJD2A Tudor inh)
COC(=O)c1ccc2c(c1)NC(=O)C(N1CCOCC1)S2 (stereo not given)	none
CCn1c(SCC(=O)N/N=C/c2cccs2)nc2ccccc21	none
COc1ccc(C(=O)Nc2nnc(C)s2)cc1	none (no result: L3MBTL1 block, Sfp PPTase inh)
CC1CC(C)(C)CC2(C1)NC(=O)N(CC(=O)N1CCN(S(=O)(=O)c3ccc(F)c(F)c3F)CC1)C2=O (stereo not given)	JMJD2A Tudor inh 20µM (no result: L3MBTL1 block, Sfp PPTase inh, G9a block, BAZ2B block)
CSc1nnc(-c2ccccc2)c(-c2ccccc2)n1	none
C[C@@H]1Cc2ccccc2N1NC(=O)c1ccc(Cl)c(S(N)=O)c1 (stereo not given in full)	none (no result: L3MBTL1 block, HP1b chromo inh, JMJD2A Tudor inh, BAZ2B block)
COc1cc([N+](=O)[O-])cc(/C=N/NC(=O)c2cc(C)nc3ccccc23)c1O	L3MBTL1 block inconclusive, JMJD2A Tudor inh 22µM, BAZ2B block 20µM
O=C(NC1(O)C(=O)c2ccccc2C1=O)c1c(Cl)cccc1Cl	G9a block 56µM (no result: L3MBTL1 block)
Cc1ccc(-c2cc(NC(=O)C(C)Oc3ccccc3F)on2)cc1 (stereo not given)	none (no result: L3MBTL1 block, Sfp PPTase inh)
Cc1ccc(CNc2oc(-c3ccco3)nc2S(=O)(=O)c2ccccc2)cc1	G9a block 11µM
CCN(Cc1cc(=O)n2cc(Cl)c(C)c(Cl)c2n1)Cc1nc2ccccc2c(=O)[nH]1	G9a block 50µM (no result: BAZ2B block)
Cc1ncc(CO)c(/C=N/Nc2ccc(C(F)(F)F)cn2)c1O	JMJD2A Tudor inh inconclusive, BAZ2B block 20µM (no result: L3MBTL1 block)
